# Measured values reported in PMC4336329 (PLoS ONE, 2015).
# Hit rate of the full screen: of about 310,000 compounds, about 14,000 (4.5%) showed an effect of 50% or more. Effects have a minus sign here. The full list was thinned out, with strong results kept by preference.
# Target: human ether-à-go-go-related gene (hERG) potassium channel (human, UniProt Q12809)
# Experiment: primary screen, population patch clamp on CHO cells stably expressing hERG; higher = less effect of the substance
# 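Note: peak tail current of the secondary pulse compared with the same well before compound.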
# Chain of human ether-à-go-go-related gene (hERG) potassium channel (Q12809 whole entry, looked up): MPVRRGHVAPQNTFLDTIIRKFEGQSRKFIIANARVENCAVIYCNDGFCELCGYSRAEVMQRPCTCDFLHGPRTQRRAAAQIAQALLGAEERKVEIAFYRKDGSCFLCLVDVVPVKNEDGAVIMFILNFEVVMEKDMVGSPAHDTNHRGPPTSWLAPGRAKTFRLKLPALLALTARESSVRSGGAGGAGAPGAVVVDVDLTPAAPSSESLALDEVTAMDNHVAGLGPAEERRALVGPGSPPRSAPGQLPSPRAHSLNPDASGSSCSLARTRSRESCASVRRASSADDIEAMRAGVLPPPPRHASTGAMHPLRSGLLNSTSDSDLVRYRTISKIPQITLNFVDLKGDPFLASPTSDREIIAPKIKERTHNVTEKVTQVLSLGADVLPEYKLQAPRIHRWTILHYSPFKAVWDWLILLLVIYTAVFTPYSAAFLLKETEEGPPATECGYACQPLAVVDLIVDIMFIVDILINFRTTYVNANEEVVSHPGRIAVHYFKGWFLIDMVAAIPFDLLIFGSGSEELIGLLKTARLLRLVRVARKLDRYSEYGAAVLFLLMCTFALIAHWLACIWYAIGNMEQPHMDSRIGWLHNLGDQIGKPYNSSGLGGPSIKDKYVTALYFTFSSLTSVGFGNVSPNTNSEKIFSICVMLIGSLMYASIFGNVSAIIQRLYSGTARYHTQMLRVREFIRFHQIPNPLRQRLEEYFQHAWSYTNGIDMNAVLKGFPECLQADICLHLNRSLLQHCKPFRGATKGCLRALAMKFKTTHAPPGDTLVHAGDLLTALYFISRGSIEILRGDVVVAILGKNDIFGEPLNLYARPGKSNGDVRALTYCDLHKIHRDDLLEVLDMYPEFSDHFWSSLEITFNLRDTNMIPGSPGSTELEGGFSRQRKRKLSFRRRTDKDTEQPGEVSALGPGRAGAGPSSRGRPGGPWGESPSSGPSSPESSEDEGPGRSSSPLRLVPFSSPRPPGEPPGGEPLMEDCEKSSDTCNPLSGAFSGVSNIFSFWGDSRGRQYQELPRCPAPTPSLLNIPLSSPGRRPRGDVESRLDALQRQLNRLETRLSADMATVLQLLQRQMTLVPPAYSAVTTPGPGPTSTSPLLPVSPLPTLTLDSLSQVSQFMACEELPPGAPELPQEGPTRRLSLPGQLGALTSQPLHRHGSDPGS
row,Compound,"hERG current change (%, negative = inhibition) at 10uM"
1,COc1cc(NC(=O)CN2C3CCC2CC(O)(c2cccnc2)C3)cc(OC)c1 (stereo not shown),-60.9%
2,Cc1cn2nc(N)c3ccccc3c2n1,-9.19%
3,C=CCn1c(SCC(=O)N2CCN(c3ccc(F)cc3)CC2)nnc1-c1cccs1,-68.9%
4,OC(C#CCN1CCCC1)(c1ccccc1)c1ccccc1,-28.8%
5,Cc1ccc(-n2c(C)nnc2SCC(=O)N2CCc3ccccc3C2)cc1C,-21.9%
6,Cc1ccc(Cl)cc1N1CCN(Cc2cc3c(cc2O)CCC3)CC1,4.92%
7,Cc1ccc(Cn2c(C)c3cnn(CC(=O)NC4CCCC4)c(=O)c3c2C)cc1,7.2%
8,O=C(Nc1ccc(Cc2ccncc2)cc1)c1ccc(Br)o1,-35.8%
9,CCOC(=O)N1CCN(C(=O)CN(c2cccc(OC)c2)S(C)(=O)=O)CC1,-5.17%
10,COc1ccc(N2CCN(C(=O)c3cccc(F)c3)CC2)c([N+](=O)[O-])c1,-73.2%
11,Cc1cc(C)n(CC(O)COCc2ccco2)n1 (stereo not shown),-3.37%
12,O=C(O)CC(Sc1n[nH]c(=S)s1)C(=O)O (stereo not shown),18.2%
13,COc1ccc(OCC(=O)Nc2ccc3c(c2)nc(CCN2CCOCC2)n3C)cc1,-41%
14,CCCCN1C(=O)c2ccc(C(=O)Nc3c(N)n(CCCC)c(=O)n(C)c3=O)cc2C1=O,-51.9%
15,Cc1cccc(C)c1NC(=O)CNc1ccccc1,5.02%
16,CCc1ccc(C(=O)COC(=O)c2cnccn2)cc1,0.242%
17,C=CCn1c(SCC(=O)Nc2ccc3c(c2)OCCO3)nnc1-c1ccccn1,-28.3%
18,CC(C)Cn1c(SCC(=O)NCc2ccc(Cl)cc2)nnc1-c1cccc(S(=O)(=O)N2CCOCC2)c1,-52.9%
19,Cc1cccc(NC(=O)CSc2nnc(C)c(C)n2)c1,15.3%
20,O=C(CCNS(=O)(=O)c1ccccc1)Nc1ccccc1,17.8%
21,COc1ccc(OCc2nc3c4cc(OC)c(OC)cc4nc(=S)n3[nH]2)cc1,11.7%
22,Cc1ccccc1OCC(=O)NCCS(=O)(=O)N1CCN(c2ccc(F)cc2)CC1,-66.6%

row,Compound,"hERG current change (%, negative = inhibition) at 10uM"
1,CC1(C)CC2(CCO1)OC(=O)CC2C(=O)Nc1ccccc1Cl (stereo not shown),1.54%
2,O=C(CCc1nnc(Cc2ccc(-c3ccccc3)cc2)o1)NCC1CC1,-4.72%
3,FC(F)(F)c1ccccc1CNCc1ccncc1,4.43%
4,CC(C)C(=O)Nc1ccc(NC(=O)c2ccc3c(c2)OCO3)cc1,10.2%
5,CCN1C(=O)CC(c2ccco2)Sc2ccccc21 (stereo not shown),-16.8%
6,O=S(=O)(c1ccc(Oc2ccc(S(=O)(=O)N3CCOCC3)cc2)cc1)N1CCOCC1,9.29%
7,COc1ccc(CCNc2cc(C)[nH]c(=O)c2)cc1OC,29.6%
8,COc1cc(NC(=O)c2ccc(C)cc2)ccc1NC(=O)c1cc2ccccc2o1,15.2%
9,CN(CCc1ccccn1)C(=O)Nc1ccc(Cl)cc1,6.31%
10,CSc1ccccc1NS(=O)(=O)c1cccc2nonc12,1.51%
11,Cc1cccc(-c2onc3ccc(C(=O)/C=C/N(C)C)cc23)c1,-42%
12,O=C(COC(=O)CC1SC(N2CCCC2)=NC1=O)Nc1c(F)c(F)c(F)c(F)c1F (stereo not shown),-12.6%
13,O=C(NCc1ccc(Cl)cc1)c1cccc2c1C(=O)N(CC1CCCO1)C2 (stereo not shown),-70.8%
14,CN(CCc1cnn(C)c1)Cc1cn(C)nc1-c1ccccc1F,9.85%
15,COc1ccc2c(=O)c3c(=O)n(Cc4ccco4)c(-c4ccco4)nc3oc2c1,-62.4%
16,CC(C)(C)NC(=O)c1cnn2c1NC(c1ccc(F)cc1)CC2C(F)(F)F (stereo not shown),2.13%
17,COc1ccc(S(=O)(=O)Nc2ccccn2)cc1,13.8%
18,Cc1cc(OC(=O)c2ccccc2Cl)ccc1N1C(=O)CCC1=O,-1.98%
19,Brc1ccccc1OCCN1CCCC1,-1.74%
20,Cc1nn(CC(O)Cn2c3c(c4ccccc42)CCN(C)C3=O)c(C)c1Br (stereo not shown),-17.5%
21,CN(C)c1ccc(/C=C(\NC(=O)c2ccccc2)C(=O)NCCCn2ccnc2)cc1,-9.78%
22,COc1ccc(NC(C)=O)cc1S(=O)(=O)NC(C)c1ccc(-n2ccnc2)cc1 (stereo not shown),-3.74%

row,Compound,"hERG current change (%, negative = inhibition) at 10uM"
1,COCCNCCCOc1ccc(C(C)(C)c2ccccc2)cc1.O=C(O)C(=O)O,-29.3%
2,Cc1cnc(C(=O)OCC(=O)N(C)CC(=O)Nc2ccccc2Cl)cn1,-2.14%
3,COc1cccc(NC(=O)C2CCC2)c1,8.83%
4,Nc1ncc([N+](=O)[O-])s1,19.6%
5,CC(C)Cn1c(N)c(C(=O)COC(=O)COc2cccc(C(F)(F)F)c2)c(=O)n(C)c1=O,-50.9%
6,CCCCNCc1ccc(OCc2ccc(Cl)nc2)c(OC)c1.Cl,-32.7%
7,COc1cccc(C(=O)N2CCN(C(=O)c3cccc(F)c3)CC2)c1,-0.0938%
8,COc1ccc(CN2CCOCCOCCOCCOCC2)cc1,-36%
9,CCc1ccc(N2CC(C(=O)OCC(=O)Nc3ccc(C(C)=O)cc3)CC2=O)cc1 (stereo not shown),-19.1%
10,O=C(CCCCl)Nc1c2c(nn1-c1ccccc1)CSC2,-0.0485%
11,Cc1cc(NC(=O)CCN2C(=O)C3C4C=CC(C4)C3C2=O)c2ccccc2n1 (stereo not shown),7.51%
12,CCc1ccc(-c2cc(C)no2)cc1S(=O)(=O)NCc1ccccc1OC,-15.8%
13,CCc1cc2c(N3CCN(c4nnc(CC)s4)CC3)ncnc2s1.Cl,-67.6%
14,COc1ccc(-c2cc(=O)oc3cc(OCC(C)=O)ccc23)cc1,-74.6%
15,CC1(C)C(c2cccs2)=[N+]([O-])C2(CCCCC/C2=N\O)N1O (stereo not shown),18.5%
16,O=C(CCc1ccccc1)N1CCN(c2ccccn2)CC1,-9.9%
17,Cc1ccn2c(CN(C)CCn3nc(C)cc3C)c(C(=O)N3CCCCCC3)nc2c1,4.86%
18,CCN(CCCNC(=O)C1CCC(=O)N1C1CCCC1)c1cccc(C)c1 (stereo not shown),-2.31%
19,COc1ccc(CN2CCN(c3ccccn3)CC2)c(OC)c1,-75.9%
20,COc1ccc(CCNC(=O)C(=O)c2c(C)[nH]c3ccccc23)cc1,6.09%
21,CCOc1ccc(/C=C/[N+](=O)[O-])c2ccccc12,-8.67%
22,O=c1[nH]c2ccccc2cc1CN(c1ccccc1)S(=O)(=O)c1ccccc1,0.56%

row,Compound,"hERG current change (%, negative = inhibition) at 10uM"
1,CSc1ccc(C(=O)C2CCCN(Cc3cccn3-c3cccnc3)C2)cc1 (stereo not shown),-65.1%
2,Cc1oc(-c2cccc(C(F)(F)F)c2)nc1CN1CCN(c2ccccn2)CC1,-52.5%
3,Cc1ccc(-n2c3c(cc(C(=O)NCc4ccco4)c2=O)C(=O)CC(C)(C)C3)cc1,-6.38%
4,Cc1ccc2c(C)nc(N/C(N)=N/S(=O)(=O)c3ccc([N+](=O)[O-])cc3)nc2c1,-13.1%
5,CSc1cccc(NC(=S)N(CCCN2CCC(C)CC2)Cc2cccs2)c1,-72.9%
6,O=C(OCC(=O)N1CCN(C(=O)c2ccco2)CC1)c1cccc(F)c1,-16.8%
7,CCCC(C)C(=O)Nc1ccc(Cl)cn1 (stereo not shown),-7.45%
8,Cc1ccc2nc(CSc3nnc(Nc4ccccc4C)s3)cc(=O)n2c1,-43%
9,C=CCn1c(CCNC(=O)c2ccccc2F)nnc1SCC(=O)Nc1ccc(OC)cc1,3.94%
10,CC[C@@H](C)C(NC(=O)OC(C)(C)C)c1cn([C@@H](CCC(=O)OC(C)(C)C)C(=O)N2CCN(C(=O)OC(C)(C)C)CC2)nn1 (stereo partly shown),-17.6%
11,NS(=O)(=O)c1cccnc1Nc1cccc(Cl)c1Cl,-3.35%
12,CCN(CC)CCCNC(=O)c1ccc(CS(=O)(=O)c2ccccc2OC)o1,16.3%
13,CCCCN1C2CCCC1CC(NC(=O)c1cccc(Cl)c1)C2 (stereo not shown),-75.5%
14,Cc1ccc(Cl)cc1N1CCN(CC(=O)Nc2ccc3[nH]c(=O)[nH]c3c2)CC1,11.1%
15,Cc1oc2c(c1C(=O)N1CCOCC1)C(=O)c1ccccc1C2=O,5.25%
16,COc1ccc(-c2csc3ncnc(N4CCN(S(=O)(=O)c5cccc(F)c5)CC4)c23)cc1,-3.5%
17,CCOc1cc2c(cc1OCC)-n1cccc1C(c1cc(C)c(OC)cc1C)NC2.Cl (stereo not shown),-62.1%
18,COc1ccc(OC)c(-n2c(CNC3CCN(Cc4ccccc4)CC3)nc3ccccc3c2=O)c1,-76.6%
19,O=C(CCN1C(=O)c2cccc3cccc(c23)C1=O)NCc1cccnc1,-16.7%
